Test results as given in PubChem BioAssay (NCI).
“And” between values parts separate entries of the source, which are not always exact repeats. Equal values may be shown once. About 83,000 compounds went through this panel and 20% of them were active in at least one assay; those are over-represented in the sample as a whole.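 Single-concentration screen, 48 h exposure, 96-well plates. Endpoint: percent growth. Below 10 = active.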 The source made the active and inactive calls.

Key:
Assay in all cases: NCI-60 one-dose screen, 48 h (100 = growth as untreated, 0 = no growth, -100 = all killed)
Settings in all cases: 10 µM unless noted
SK-MEL-2 melanoma = test system: SK-MEL-2 melanoma
EKVX NSCLC = test system: EKVX NSCLC
SN12C renal = test system: SN12C renal
UO-31 renal = test system: UO-31 renal
TK-10 renal = test system: TK-10 renal
ACHN renal = test system: ACHN renal
CAKI-1 renal = test system: CAKI-1 renal
A498 renal = test system: A498 renal
HL-60(TB) leukemia = test system: HL-60(TB) leukemia
CCRF-CEM leukemia = test system: CCRF-CEM leukemia
MOLT-4 leukemia = test system: MOLT-4 leukemia
SR leukemia = test system: SR leukemia
RPMI-8226 leukemia = test system: RPMI-8226 leukemia
OVCAR-8 ovarian = test system: OVCAR-8 ovarian
OVCAR-5 ovarian = test system: OVCAR-5 ovarian
OVCAR-4 ovarian = test system: OVCAR-4 ovarian
IGROV1 ovarian = test system: IGROV1 ovarian
OVCAR-3 ovarian = test system: OVCAR-3 ovarian
HS 578T breast = test system: HS 578T breast
SK-OV-3 ovarian = test system: SK-OV-3 ovarian

Measured: growth

CCCCCCCCCCCCCCCCCC1OCC(COC(=O)O[C@@H](C(=O)O[C@H]2C[C@@]3(O)[C@@H](OC(=O)c4ccccc4)[C@@H]4[C@]5(OC(C)=O)CO[C@@H]5C[C@H](O)[C@@]4(C)C(=O)[C@H](OC(C)=O)C(=C2C)C3(C)C)[C@@H](NC(=O)c2ccccc2)c2ccccc2)O1 (some centres not stated)
active: HL-60(TB) leukemia 4.84% | RPMI-8226 leukemia 4.08%
inactive: SK-MEL-2 melanoma 59.5% | EKVX NSCLC 77.5% | SN12C renal 44.8% | UO-31 renal 107% | TK-10 renal 102% | ACHN renal 96.6% | CAKI-1 renal 82.8% | A498 renal 46% | CCRF-CEM leukemia 18.5% | MOLT-4 leukemia 43.6% | SR leukemia 18% | OVCAR-8 ovarian 48.9% | OVCAR-5 ovarian 55.5% | OVCAR-4 ovarian 67.4% | IGROV1 ovarian 47.6% | OVCAR-3 ovarian 15.7% | HS 578T breast 28.9%

COC(=O)C12C3C4C1C1C2C3C41NC(=O)c1csc([C@@H](C[C@H](C(C)C)N(C)C(=O)[C@@H](NC(=O)[C@H]2CCCCN2C)C2CC2)OC(C)=O)n1 (some centres not stated)
active: A498 renal -3.52% | HL-60(TB) leukemia -37.4% | SK-OV-3 ovarian 7.71% | OVCAR-3 ovarian -4.31%
inactive: SK-MEL-2 melanoma 19.1% | EKVX NSCLC 60.2% | SN12C renal 31.1% | UO-31 renal 45.6% | TK-10 renal 41.2% | ACHN renal 36.4% | CAKI-1 renal 38.1% | CCRF-CEM leukemia 16.5% | MOLT-4 leukemia 19.2% | SR leukemia 19.1% | RPMI-8226 leukemia 21.7% | OVCAR-8 ovarian 18.9% | OVCAR-4 ovarian 49.9% | IGROV1 ovarian 32.7% | HS 578T breast 28.1%

Cc1ccc(NC2=N[C@]34CC(=O)CC[C@]3(C)[C@H]3CC[C@]5(C)C(=O)CC[C@H]5[C@@H]3C[C@@H]4S2)c(C)c1
active: HL-60(TB) leukemia 9.29% | CCRF-CEM leukemia 7.99% | MOLT-4 leukemia -0.311% | SR leukemia -0.627% | RPMI-8226 leukemia -3.52% | OVCAR-3 ovarian -6.33%
inactive: SK-MEL-2 melanoma 72.6% | EKVX NSCLC 51.9% | SN12C renal 26.2% | UO-31 renal 34.3% | TK-10 renal 63.3% | ACHN renal 32.3% | CAKI-1 renal 49.8% | A498 renal 66.7% | OVCAR-5 ovarian 59.1% | OVCAR-4 ovarian 59.6% | SK-OV-3 ovarian 78.5% | IGROV1 ovarian 17.7% | HS 578T breast 45.3%

CCCCCCCCCCCCCCCC[n+]1ccccc1
active: SK-MEL-2 melanoma -83.3% and -80.1% | EKVX NSCLC -47.9% and -2.17% | SN12C renal -37.9% and -29.2% | TK-10 renal -74.4% | ACHN renal -23.8% and 7.44% | CAKI-1 renal -16.1% and -34.4% | A498 renal -18.7% and -7.63% | HL-60(TB) leukemia -55.7% | CCRF-CEM leukemia -69% and -43.7% | MOLT-4 leukemia -61.5% and -64.2% | SR leukemia -32.3% and -40.4% | RPMI-8226 leukemia -67.1% and -42.5% | OVCAR-8 ovarian -72.2% and -41.8% | OVCAR-5 ovarian -45.6% and -15% | OVCAR-4 ovarian -5.49% and -2.49% | OVCAR-3 ovarian -70.9% and -51%
-28% (active) and 11.7% (inactive): UO-31 renal

COc1ccn(C)c(=O)c1C#N
inactive: SK-MEL-2 melanoma 72.9% | EKVX NSCLC 105% | SN12C renal 105% | UO-31 renal 87.2% | TK-10 renal 78.5% | ACHN renal 102% | CAKI-1 renal 100% | A498 renal 86.2% | HL-60(TB) leukemia 104% | CCRF-CEM leukemia 120% | MOLT-4 leukemia 106% | SR leukemia 90% | RPMI-8226 leukemia 102% | OVCAR-4 ovarian 114% | SK-OV-3 ovarian 91.9% | IGROV1 ovarian 98.7% | OVCAR-3 ovarian 93.8% | HS 578T breast 105%

CC[C@H](C)[C@H](NC(=O)C12CC(NC)(C1)C2)C(=O)N(C)[C@H](C[C@@H](OC(C)=O)c1nc(C(=O)N[C@@H](Cc2ccccc2)C[C@H](C)C(=O)OC)cs1)C(C)C
inactive: SK-MEL-2 melanoma 36.7% | EKVX NSCLC 37.3% | SN12C renal 47.2% | UO-31 renal 40.7% | TK-10 renal 48.5% | ACHN renal 33.9% | CAKI-1 renal 91.2% | RPMI-8226 leukemia 26.3% | OVCAR-5 ovarian 52.7% | OVCAR-4 ovarian 50.3% | SK-OV-3 ovarian 39.6% | IGROV1 ovarian 29.7% | HS 578T breast 39.2%
active: A498 renal -0.0952% | HL-60(TB) leukemia -32.5% | CCRF-CEM leukemia 1.27% | MOLT-4 leukemia 8.66% | SR leukemia -2.59% | OVCAR-3 ovarian -14.1%

CC[C@H](C)[C@H](NC(=O)CN(C)C)C(=O)N(C)[C@H](C[C@@H](OC(C)=O)c1nc(C(=O)NC23CC(C(=O)OC)(C2)C3)cs1)C(C)C
inactive: SK-MEL-2 melanoma 37.5% | EKVX NSCLC 32.8% | SN12C renal 31.3% | UO-31 renal 50.1% | TK-10 renal 43.5% | ACHN renal 46.9% | CAKI-1 renal 51.6% | MOLT-4 leukemia 12.3% | SR leukemia 17.8% | RPMI-8226 leukemia 18.8% | OVCAR-8 ovarian 19.1% | OVCAR-4 ovarian 47.9% | SK-OV-3 ovarian 32.6% | IGROV1 ovarian 33% | HS 578T breast 31.9%
active: A498 renal 9.1% | HL-60(TB) leukemia -18.9% | CCRF-CEM leukemia 6.24% | OVCAR-3 ovarian -47.2%

CCCN1C(=O)NC(=O)C(CC)(N2C(=O)c3c(F)c(F)c(F)c(F)c3C2=O)C1=O (configuration not stated)
active: SK-MEL-2 melanoma -65.2% | EKVX NSCLC -44.4% | SN12C renal -72.7% | UO-31 renal -98.8% | TK-10 renal -76.4% | ACHN renal -79.4% | CAKI-1 renal -89.9% | A498 renal -85.3% | HL-60(TB) leukemia -80.1% | CCRF-CEM leukemia -56.7% | MOLT-4 leukemia -79.6% | SR leukemia -76.5% | RPMI-8226 leukemia -30% | OVCAR-8 ovarian -56.7% | OVCAR-5 ovarian -88.1% | OVCAR-4 ovarian -43.1% | IGROV1 ovarian -77.9% | OVCAR-3 ovarian -96.4% | HS 578T breast -24.6%

CN1C2CCC1[C@@H](COC(=O)c1ccccc1)[C@@H](O)C2 (some centres not stated)
inactive: SK-MEL-2 melanoma 104% | EKVX NSCLC 104% | SN12C renal 105% | UO-31 renal 91.8% | TK-10 renal 131% | ACHN renal 105% | CAKI-1 renal 122% | A498 renal 144% | HL-60(TB) leukemia 81.7% | CCRF-CEM leukemia 94.3% | MOLT-4 leukemia 97.8% | SR leukemia 105% | RPMI-8226 leukemia 77.7% | OVCAR-8 ovarian 103% | OVCAR-5 ovarian 106% | OVCAR-4 ovarian 103% | SK-OV-3 ovarian 107% | OVCAR-3 ovarian 111% | HS 578T breast 119%

Cc1ccc(S(=O)(=O)n2cc([C@@]3(O)C[C@H](CSC#N)OC3=O)c3ccccc32)cc1
inactive: SK-MEL-2 melanoma 61% | EKVX NSCLC 102% | SN12C renal 60.7% | UO-31 renal 56.2% | TK-10 renal 64.2% | ACHN renal 63% | CAKI-1 renal 66.8% | A498 renal 97.1% | HL-60(TB) leukemia 80.1% | CCRF-CEM leukemia 31.7% | SR leukemia 49% | RPMI-8226 leukemia 16.3% | OVCAR-8 ovarian 83.2% | OVCAR-5 ovarian 83.9% | OVCAR-4 ovarian 75.7% | SK-OV-3 ovarian 99.6% | OVCAR-3 ovarian 54.8% | HS 578T breast 44.4%
active: MOLT-4 leukemia 7.16%

O=C1NC(=O)C(=Cc2ccccc2)C(=O)N1
inactive: SK-MEL-2 melanoma 106% and 114% | EKVX NSCLC 98.4% and 101% | SN12C renal 89.7% and 102% | UO-31 renal 93.5% | TK-10 renal 106% and 102% | ACHN renal 99.5% and 112% | CAKI-1 renal 84.2% and 103% | A498 renal 128% and 94.2% | HL-60(TB) leukemia 68.3% and 105% | CCRF-CEM leukemia 90.7% and 107% | MOLT-4 leukemia 81.5% and 109% | SR leukemia 89.7% and 107% | RPMI-8226 leukemia 112% and 110% | OVCAR-8 ovarian 104% | OVCAR-4 ovarian 109% and 112% | SK-OV-3 ovarian 106% and 107% | IGROV1 ovarian 92.5% and 104% | OVCAR-3 ovarian 102% and 111% | HS 578T breast 119% and 103%

C=C[Se]CC(=O)/C=C/c1ccccc1
inactive: SK-MEL-2 melanoma 99.9% | EKVX NSCLC 70.4% | SN12C renal 73.6% | UO-31 renal 39.4% | TK-10 renal 103% | ACHN renal 95.5% | CAKI-1 renal 106% | A498 renal 65.3% | HL-60(TB) leukemia 42.2% | CCRF-CEM leukemia 47.4% | MOLT-4 leukemia 79.5% | SR leukemia 58.7% | RPMI-8226 leukemia 93.2% | OVCAR-8 ovarian 59.5% | OVCAR-5 ovarian 89.9% | OVCAR-4 ovarian 95.3% | IGROV1 ovarian 104% | OVCAR-3 ovarian 89.1% | HS 578T breast 66.1%

C=CC[PH+](c1ccccc1)c1ccccc1.C=CC[PH+](c1ccccc1)c1ccccc1.[Pt+2].[S-]c1nc2ccccc2[nH]1.[S-]c1nc2ccccc2[nH]1
inactive: EKVX NSCLC 33% | UO-31 renal 35.2% | ACHN renal 42.3% | CAKI-1 renal 25%
active: SK-MEL-2 melanoma -72.9% | SN12C renal -4.98% | TK-10 renal -12.2% | A498 renal -16.1% | HL-60(TB) leukemia -20.8% | CCRF-CEM leukemia 6.12% | MOLT-4 leukemia 0.306% | SR leukemia 4.38% | RPMI-8226 leukemia -19.1% | OVCAR-8 ovarian 2.64% | OVCAR-5 ovarian -3.98% | OVCAR-4 ovarian 4.93% | IGROV1 ovarian -23.4% | OVCAR-3 ovarian -23.3% | HS 578T breast -16.6%

CC1=CC(=Nc2ccc(N(CCCl)CCCl)cc2)C=C(C)C1=O
active: SK-MEL-2 melanoma -8.46% | UO-31 renal -13.7% | TK-10 renal 9.98% | ACHN renal -1.94% | CAKI-1 renal -44.9% | HL-60(TB) leukemia -7.43% | CCRF-CEM leukemia -6.58% | MOLT-4 leukemia -21.2% | SR leukemia -2.28% | RPMI-8226 leukemia 9.64% | OVCAR-4 ovarian -35.7% | OVCAR-3 ovarian -62.5%
inactive: EKVX NSCLC 70.6% | SN12C renal 20.4% | A498 renal 69.8% | OVCAR-8 ovarian 18.7% | OVCAR-5 ovarian 35% | HS 578T breast 26.7%
